ROC1-CUL1 inh – inhibitors of human ROC1-CUL1 ubiquitin ligase activity; in vitro K48 di-Ub FRET, acceptor:donor ratio, 45 min; E3 ubiquitin-protein ligase RBX1 (Homo sapiens) + Cullin-1 (Homo sapiens), P62877+Q13616; hit rate 0.6% among 140,000; inhibition, % at 10 µM; in the data active means inhibition above about 25%
Numbers stand for hits; i = inactive. Many of the other results were omitted from the sample, so hits are more common in it than they were.

SMILES	ROC1-CUL1 inh
CCOc1c(/C=C(\C#N)C(N)=O)c2ccccc2n1CC	i
Cc1cccc(N2NC(=O)/C(=C\c3cccs3)C2=O)c1	i
Cc1c(-c2nn3c(Cc4ccc(F)cc4)nnc3s2)cnn1-c1ccccc1	i
Cc1nc2ccccc2n1Cc1cc(C(=O)N(C)Cc2cnn(C)c2)no1	i
CN1CCC2=NC(=S)C(C#N)=C(c3ccc(F)cc3)C2C1 (stereo unspecified)	97
Cc1c(-c2csc(NC(=O)c3c(Nc4ccccc4)sc(C(=O)c4nc5ccccc5s4)c3N)n2)c(=O)n(-c2ccccc2)n1C	i
CC1=NN(c2ccc(C(=O)O)cc2)C(=O)/C1=C/c1cc(Br)ccc1OCc1ccccc1	i
CCCC1=NN(c2ccccc2)C(=O)C1C1c2ccccc2Oc2c1c(CCC)nn2-c1ccccc1 (stereo unspecified)	i
COc1ccc(C2=C(C)C(=O)C(C)=C(C)C2=O)cc1	i
COc1cc(CNCCSC)ccc1OCC(O)CN1CCCCCC1 (stereo unspecified)	i
COc1ccc(C2CC(=O)Nc3cc(OC)c(OC)c(OC)c32)cc1 (stereo unspecified)	i
COc1ccc(/C=C2\CCC/C(=C\c3ccc(OC)c(OC)c3)C2=O)cc1OC	i
O=C1c2ccccc2C(=O)C1C(c1ccc(F)cc1)c1ccc(F)cc1	i
COc1ccc(N2C(=O)/C(=C\c3ccc(OC(=O)c4cccs4)c(OC)c3)SC2=S)cc1	i
Cc1cc(=O)oc2cc(OC(=O)c3ccc(=O)oc3)ccc12	i
O=C(O)COc1ccc(/C=C2\SC(=S)N(c3cccc(Cl)c3)C2=O)cc1	i
CCOC(=O)C=CCn1nnn(-c2ccc(Cl)cc2)c1=O	i
O=C1CC(=Nc2cccc3cc(S(=O)(=O)O)ccc23)c2ccccc2C1=O	79.8
CCCOc1cccc(C(=O)NC2CCN(CC)CC2)c1	i
CC1=NN(c2nc(-c3ccc(Br)cc3)cs2)C(=O)C1N=Nc1cccc(O)c1 (stereo unspecified)	i
Nn1c(SCC(=O)c2ccc(Cl)cc2)nc2sc(-c3ccccc3)cc2c1=O	i
O=C(NCCCNC1NS(=O)(=O)C2CCCCC12)c1ccc(Cl)c(Cl)c1 (stereo unspecified)	i
O=C(N/N=C/c1ccc([N+](=O)[O-])o1)c1ccc(O)cc1O	i
N=CC1Nc2ccccc2C1=O (stereo unspecified)	31
CC(/C=C/C(=O)c1ccc(C)cc1)=C\c1ccccc1	i
SMILES	ROC1-CUL1 inh
O=C1c2ccccc2NC1C=NCCO (stereo unspecified)	i
Cc1nnc(SCC(=O)N2CCCC(C(=O)c3ccc4c(c3)OCO4)C2)o1 (stereo unspecified)	i
Cc1nc(CNC(=O)Nc2nnc(-c3cccs3)s2)nc2c1CCCC2	i
Cc1ccccc1C(=S)Nc1sc2c(c1C(=S)N1CCOCC1)CCCC2	i
CCOc1cc(NC(=O)C(C(F)(F)F)C(F)(F)F)c(OCC)cc1NC(=O)c1ccccc1	67
O=[N+]([O-])c1ccc2[nH]c(O)c(N=Nc3ccccc3[N+](=O)[O-])c2c1	i
O=c1c2ccccc2nnn1Cc1ccccc1	i
Cc1cc(C)nc(NS(=O)(=O)c2ccc(NC(=O)Nc3ccc(Cl)cc3)cc2)n1	25
CC(=O)N1CCN(c2ncccc2CNC(=O)c2cc(CC(C)C)[nH]n2)CC1	i
Cc1ccc(OCCCOc2ccc(Br)cc2/C=C2\C(=O)NN(c3ccccc3)C2=O)cc1	60.6
CC(=O)Nc1ccc(-n2c(C)ccc2C)cc1	i
CCOC(=O)c1c(N=CC2C(=O)NC(=S)N(c3ccc(F)cc3)C2=O)sc2c1CCCC2 (stereo unspecified)	i
O=C1NN(c2ccc(Cl)c(Cl)c2)C(=O)/C1=C/c1ccc(Br)cc1	57
O=C(Oc1c(Cl)cc(NS(=O)(=O)c2ccccc2)c2ccccc12)c1ccccc1	i
O=C1NN(c2ccccc2)C(=O)/C1=C/c1cc(Br)ccc1OCc1ccc(Cl)c(Cl)c1	72.3
Cc1ccc(N2C(=O)NC(=O)C(C=Nc3ccc(O)c(C(=O)O)c3)C2=O)cc1 (stereo unspecified)	i
N=C1/C(=C/c2cccc(OC(=O)c3ccc(F)cc3)c2)C(=O)N=C2SC(c3cccs3)=NN12	28
O=C1C=CC(=O)c2c1c(-c1ccccc1)nn2-c1ccccc1	92
Cc1ccc(N2NC(=O)/C(=C/c3ccc4c(c3)n(C)c(=O)n4C)C2=O)cc1Cl	i
C=CCn1c(COc2ccccc2)nnc1SCC(=O)Nc1ccccc1C#N	i
O=C(Nc1ccccc1)OC1Cc2ccccc2Sc2ccc(Cl)cc21 (stereo unspecified)	i
C=CCc1cc(/C=c2/sc3n(c2=O)C(c2cccc(OC)c2OCC)C(C(=O)OCC)=C(C)N=3)cc(OC)c1O (stereo unspecified)	i
COc1ccc(C2C(C#N)C(=N)SC(=N)C2C#N)cc1OC (stereo unspecified)	i
CC(=O)C(C(=O)c1ccccc1)C(=O)c1ccc(C)cc1 (stereo unspecified)	i
CCC(=O)Nc1cc(C(=O)OCC(=O)C(C)(C)C)ccc1C	i
O=C1ON=C(c2ccccc2)/C1=C/c1ccc(Br)s1	i
Cc1ccc(NC(=O)Cn2c(=O)n(Cc3ccco3)c(=O)c3ccccc32)cc1	i
